Compound activity (PubChem BioAssay)
Pf Dd2 inh = inhibitors of Plasmodium falciparum Dd2 growth. activity change, % at 10 µM. P. falciparum Dd2 growth, SYBR Green, 72 h; hits give low values. hit rate 2.3% among 94,000. AID 1159554; in the data active means activity change below about -80%; inconclusive means no clear call, values can overlap the other calls
T cruzi growth-1 = inhibitors of T. cruzi proliferation | AID 624255 | T. cruzi beta-gal in NIH3T3, GalScreen luminescence, 90 h | inhibition, % at 8.34 µM | hit rate 5.9% among 77,000;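 active means mean inhibition above about 93%, with at least 55% of replicates each passing it, limit read from the data, passing the limit was not always enough; inconclusive means only one of those two conditions holds; inactive means neither condition holds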
C diff growth = inhibitors of Clostridium difficile growth | Clostridium difficile clinical isolate growth, OD600, 24 h; hits give low values | growth activity, negative = inhibition, % at 16 µg/mL (by protocol) | hit rate 0.25% among 86,000 | AID 1259249;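 active means mean growth activity at or below -80% and every replicate also at or below -80%; inconclusive means mean at or below -80% but some replicate above -80%; inactive means mean growth activity above -80%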;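 further: 0% = DMSO wells and -100% = levofloxacin 16 µg/mL wells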
T cruzi growth-2 = inhibitors of T. cruzi proliferation; shares compounds with T cruzi growth-1; T. cruzi beta-gal in NIH3T3, GalScreen luminescence, 90 h; inhibition, % at 8.35 µM; hit rate 72% among 5,600; AID 651739;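 active means mean replicate inhibition above about 95% and at least 55% of replicates individually reaching it, limit read from the data; inconclusive means only one of the two criteria is met; inactive means neither criterion is met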
T cruzi growth-3 = Trypanosoma cruzi proliferation inhibition. shares compounds with T cruzi growth-1. T. cruzi beta-gal in NIH3T3, GalScreen luminescence, 90 h. inhibition, % at 2.09 µM. hit rate 21% among 5,600. AID 651740;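 active means mean inhibition above about 95%, with at least 55% of replicates also reaching it, limit read from the data; inconclusive means meets just one of the two conditions; inactive means meets neither condition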;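 further: plate controls were neutral control median for no effect and positive control median for full effect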
3T3 cytotox = kills mouse NIH/3T3 fibroblasts | shares compounds with T cruzi growth-1 | NIH/3T3 viability, CellTiter-Glo ATP luminescence, 90 h | cytotoxicity (signal decrease), % at 8.35 µM | hit rate 14% among 5,600 | AID 651742;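 active means mean signal decrease across replicates above about 35% based on untreated-well scatter, with enough replicates individually passing, limit read from the data; inconclusive means no rule stated though some were filed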;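 further: 0% = median of neutral control wells and 100% = median of positive control wells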
3T3 cytotox 2 = cytotoxicity in mouse NIH/3T3 fibroblasts | NIH/3T3 viability, CellTiter-Glo ATP luminescence, 90 h | shares compounds with T cruzi growth-1 | AID 651744 | hit rate 56% among 5,600 | inhibition, % at 24.9 µM;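 active means mean loss of cell viability signal at or above a set limit, and enough replicates individually reaching it; inconclusive means meets only the mean limit or only the replicate share; inactive means meets neither condition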;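 further: 0% = median of neutral control wells and 100% = median of positive control wells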
Active calls of the source: *; ? = inconclusive; . = not tested or not shown; + = active, no number. Rows were chosen to be rich in hits. Some 6.7% of all compounds tested hit in one or more screens of this group.

SMILES	Pf Dd2 inh	T cruzi growth-1	C diff growth	T cruzi growth-2	T cruzi growth-3	3T3 cytotox	3T3 cytotox 2
C[C@H](CO)N1C[C@H](C)[C@@H](CN(C)S(=O)(=O)c2ccccc2)OCCCC[C@H](C)Oc2ccc(NC(=O)Cc3ccccc3)cc2C1=O	-45	.	.	.	.	.	.
CCCN(C)C[C@@H]1Oc2cc(C#Cc3ccccc3OC)ccc2S(=O)(=O)N([C@H](C)CO)C[C@@H]1C	-84*	97*	11	108*	81	21	107*
O=C(C[C@@H]1C=C[C@@H](NC(=O)c2ccccn2)[C@H](CO)O1)NCc1cccc(F)c1	-15	-6	1	.	.	.	.
C[C@@H]1CCCCO[C@H](CN(C)C(=O)Nc2ccccc2)[C@@H](C)CN([C@@H](C)CO)C(=O)c2cc(NS(=O)(=O)c3cccs3)ccc2O1	.	41	-9	.	.	.	.
O=C(NC[C@@H]1N[C@@H](CO)[C@H]1c1ccc(C2=CCCC2)cc1)c1ccccc1	-7	40	6	.	.	.	.
COCC(=O)N1CCCCN2[C@@H](CO)[C@@H](c3ccc(C#Cc4ccc(OC)cc4)cc3)[C@@H]2C1	-49	71	-4	.	.	.	.
C[C@@H]1CN([C@H](C)CO)S(=O)(=O)c2ccc(C#CC3CC3)cc2O[C@@H]1CN(C)C(=O)Cc1ccncc1	-42	?	2	102*	68	17	16
C[C@@H]1CCCCO[C@H](CN(C)S(=O)(=O)c2ccc(Cl)cc2)[C@@H](C)CN([C@@H](C)CO)C(=O)c2cc(NC(=O)Nc3ccc(C(F)(F)F)cc3)ccc2O1	-88*	?	1	106*	110*	28	34*
O=C(C1CCCC1)N1CCCCN2[C@H](C1)[C@@H](c1ccc(-c3cccc(F)c3)cc1)[C@@H]2CO	22	93	34	.	.	.	.
CCC(=O)N(CC)C[C@@H]1[C@@H](c2ccc(-c3ccccc3)cc2)[C@@H](CO)N1C(C)=O	-9	.	-4	.	.	.	.
C[C@@H]1CCCCO[C@@H](CN(C)Cc2ccc3c(c2)OCO3)[C@H](C)CN([C@@H](C)CO)C(=O)c2cc(NC(=O)Nc3ccc4c(c3)OCO4)ccc2O1	-65	103*	.	99*	20	19	21
C[C@@H]1CN([C@@H](C)CO)C(=O)c2cc(C#Cc3ccccc3)cnc2O[C@H]1CN(C)S(=O)(=O)c1ccccc1F	-66	90	9	.	.	.	.
COc1ccc(S(=O)(=O)N(C)C[C@H]2OCCCC[C@H](C)Oc3ccc(NS(=O)(=O)c4ccccc4)cc3C(=O)N([C@@H](C)CO)C[C@H]2C)cc1	.	92	3	.	.	.	.
COc1ccc(S(=O)(=O)N2CC[C@@H]3[C@H]2c2cc(C#Cc4ccccc4OC)ccc2N[C@@H]3CO)cc1	-83*	107*	0	106*	111*	21	16
CN(C)C(=O)C[C@@H]1C[C@H]2c3cc(NS(=O)(=O)c4ccc(F)cc4)ccc3O[C@H]2[C@H](CO)O1	0	104*	0	-2	-2	4	19
O=C(C[C@@H]1CC[C@H]2[C@@H](COC[C@@H](O)CN2C(=O)c2cccnc2)O1)NC1Cc2ccccc2C1	-29	50	3	.	.	.	.
O=S(=O)(Cc1ccccc1)N1CCCCN2[C@H](CO)[C@@H](c3ccc(-c4ccc(F)cc4)cc3)[C@H]2C1	8	?	3	103*	66	35*	105*
C/C=C/c1ccc([C@@H]2[C@@H](CN(CC)C(C)=O)N(S(C)(=O)=O)[C@H]2CO)cc1	-2	-4	5	.	.	.	.
CCCNC(=O)C[C@@H]1CC[C@@H]2[C@H](COC[C@@H](O)CN2C(=O)Nc2c(C)noc2C)O1	-39	37	-1	.	.	.	.
C[C@@H]1CCCCO[C@@H](CN(C)S(=O)(=O)c2ccc(F)cc2)[C@@H](C)CN([C@@H](C)CO)C(=O)c2cc(NC(=O)Nc3ccc(C(F)(F)F)cc3)ccc2O1	-79	93	.	.	.	.	.
C[C@H](CO)N1C[C@H](C)[C@@H](CN(C)C(=O)C2CC2)Oc2cc(C#Cc3ccccc3)ccc2S1(=O)=O	-64	51	-5	.	.	.	.
COc1ccccc1NC(=O)N1C[C@@H]2N[C@H](C1)C2c1ccc(-c2cccc(C#N)c2)cc1 (stereo partly drawn)	-15	.	3	.	.	.	.
COc1ccc2c3c([nH]c2c1)[C@@H](CO)N(Cc1ccncc1)CC31CN(C(=O)Cc2ccncc2)C1	-19	.	8	.	.	.	.
O=C(Cc1ccncc1)NCC[C@H]1CC[C@H](NC(=O)Nc2cccc(F)c2)[C@@H](CO)O1	-20	21	1	.	.	.	.
COC(=O)C[C@H]1CC[C@H]2[C@H](COc3ccc(NC(=O)Nc4cccc(Cl)c4)cc3C(=O)N2C)O1	-3	101*	-5	103*	?	?	46*
SMILES	Pf Dd2 inh	T cruzi growth-1	C diff growth	T cruzi growth-2	T cruzi growth-3	3T3 cytotox	3T3 cytotox 2
COc1ccccc1-c1cccc(-c2nc(C(=O)N3CCOCC3)cc3c2[C@@H](CCO)N([S@](=O)C(C)(C)C)C3)c1	7	3	.	.	.	.	.
COc1ccc(NC(=O)Nc2ccc3c(c2)C(=O)N([C@H](C)CO)C[C@@H](C)[C@@H](CN(C)Cc2ccccc2)OCCCC[C@@H](C)O3)cc1	-73	103*	-6	111*	83	8	53*
O=C(C[C@H]1CC[C@@H]2[C@H](COC[C@H](O)CN2S(=O)(=O)c2ccc(Cl)cc2)O1)NCc1ccc(Cl)c(Cl)c1	-8	74	.	.	.	.	.
C[C@H](O)C#Cc1ccc2c(c1)O[C@@H](CN(C)Cc1ccc(-c3ccccc3)cc1)[C@H](C)CN([C@H](C)CO)S2(=O)=O	-72	60	1	.	.	.	.
CC(C)CC#Cc1cnc2c(c1)C(=O)N([C@@H](C)CO)C[C@@H](C)[C@H](CN(C)Cc1ccc(F)cc1)O2	-51	?	6	104*	32	25	105*
C[C@@H]1CN([C@@H](C)CO)C(=O)c2cccc(NS(=O)(=O)c3ccc(Cl)cc3)c2O[C@H]1CN(C)S(=O)(=O)c1cn(C)cn1	14	38	1	.	.	.	.
O=C(c1ccccc1)N1CC[C@@H]2[C@H](CO)Nc3ccc(-c4ccccc4F)cc3[C@@H]21	5	103*	58	108*	88	11	26*
C[C@@H]1CN([C@@H](C)CO)S(=O)(=O)c2ccc(-c3ccccc3F)cc2O[C@H]1CN(C)S(C)(=O)=O	-54	-57	-4	.	.	.	.
CO[C@@H]1CN(C)C(=O)c2ccc(NC(=O)C3CCC3)cc2OC[C@@H](C)N(Cc2nccs2)C[C@H]1C	.	-7	.	.	.	.	.
C[C@@H]1CN([C@@H](C)CO)C(=O)CCCn2nncc2CO[C@H]1CN(C)Cc1ccc(C(=O)Nc2ccccc2N)cc1	-11	110*	-6	101*	107*	9	36*
C[C@@H]1CN([C@@H](C)CO)C(=O)c2cc(C#CC3CCCC3)cnc2O[C@H]1CN(C)C(=O)Cc1ccccn1	-15	101	-1	.	.	.	.
N#Cc1cccc(-c2ccc3c(c2)[C@H]2[C@H](CCN2S(=O)(=O)c2ccccc2F)[C@H](CO)N3)c1	15	110*	8	94	82	47*	74*
O=C(Nc1ccccc1)N1CCCCN2[C@H](CO)[C@@H](c3ccc(C#Cc4cccnc4)cc3)[C@H]2C1	-56	-4	5	.	.	.	.
